We go through 40 compounds from PubChem BioAssay AID602475 (National Center for Advancing Translational Sciences (NCATS), 2012).

SMILES strings stand for the structures. Results filed as inconclusive are left out. A call without a number means that no potency is given here. Calls of active or inactive are those of the source. Calls follow the shape of the dose curve; as a rule, active = well fitted inhibition curve with a large enough effect; inconclusive = small, poorly fitted or top-dose-only effect; inactive = no such curve, though single readings can be large or run the other way.

Luciferin 4-monooxygenase (Photinus pyralis), sequence (P08659 whole entry, looked up): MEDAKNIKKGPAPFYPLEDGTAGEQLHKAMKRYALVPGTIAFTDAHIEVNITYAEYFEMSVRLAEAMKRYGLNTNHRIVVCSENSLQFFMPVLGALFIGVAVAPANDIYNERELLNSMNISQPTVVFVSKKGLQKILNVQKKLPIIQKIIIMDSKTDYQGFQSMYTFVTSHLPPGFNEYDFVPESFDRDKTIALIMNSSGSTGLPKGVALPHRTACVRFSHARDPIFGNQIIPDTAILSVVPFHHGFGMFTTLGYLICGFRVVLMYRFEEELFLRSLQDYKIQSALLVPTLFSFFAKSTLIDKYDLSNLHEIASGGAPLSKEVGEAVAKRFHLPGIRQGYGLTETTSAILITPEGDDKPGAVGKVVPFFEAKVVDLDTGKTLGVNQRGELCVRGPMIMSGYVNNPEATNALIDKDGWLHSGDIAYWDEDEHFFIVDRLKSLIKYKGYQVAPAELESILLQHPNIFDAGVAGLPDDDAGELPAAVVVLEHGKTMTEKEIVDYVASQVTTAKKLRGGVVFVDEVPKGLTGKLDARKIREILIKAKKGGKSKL

This assay has as its target Luciferin 4-monooxygenase (Photinus pyralis) (UniProt P08659). Description: FLuc inhibitory activity for the follow-up compounds in a biochemical assay with an in-house formulation of detection reagent. The conditions noted are these: purified FLuc, luminescence; series mostly up to 25.6 µM. The source says: NCGC Assay Overview: Firefly (Photinus pyralis) luciferase is one of the most commonly used transcriptional reporters. It is considered one of the more dynamically responsive reporters - that is, responsive to changes in reporter transcription - as it requires no post-translational modifications and is enzymatically active directly after protein synthesis (Wood, 1998). With no endogenous expression in mammalian cells and without the requirement of external excitation, it offers very little background signal, thus generally providing excellent signal to background for most assays. Previous profiling work to determine the prevalence of compounds that affect FLuc enzymatic activity (PubChem AID 411) identified that ~3% of the MLSMR library (then at ~72K) inhibited FLuc (Auld et al., 2008). […] Of the compounds identified in this profile that inhibited FLuc, 151 compounds were selected for further analysis, in an effort to better understand their mode of inhibiting FLuc. The assay described here was to determine the activity of the compounds in a FLuc assay that used an in-house formulation of detection reagent.
NCGC Assay Protocol Summary: Reagents: 300mM Tris-HCl, 300mM Trizma base, 300mM MgCl, 1% Triton-X100, 5mM DTT, 500uM Coenzyme A trilithium salt (Sigma #C3019),450uM ATP (Sigma #A7699), 1mM D-luciferin sodium salt monohydrate (Biosynth #L8240); 10nM P. pyralis luciferase (Sigma #L9506) Control compounds used were two known firefly luciferase inhibitors (3-(5-(3-chlorophenyl)-1,2,4-oxadiazol-3-yl)benzoic acid and 5-(2-fluorophenyl)-3-phenyl-1,2,4-oxadiazole), and DMSO. Assay Summary: Six microliters of buffer containing firefly luciferase (final concentrations: 50mM Tris acetate, 10nM P. pyralis luciferase) are dispensed into each well of a Greiner white, solid-bottom 1536-well format plate using a flying reagent dispenser (FRD). These assay plates were then treated with 23nL of compound or DMSO using a Kalypsys pin tool, which allows for delivery of a 12-point intraplate titration of each compound to the assay plate (quantitative HTS), with final compound concentrations ranging from approximately ~25uM to 0.1nM. Three microliters of 3X in-house detection reagent was then delivered by FRD to each well (final concentrations in assay: 300mM Tris-HCl, 300mM Trizma base, 300mM MgCl, 1% Triton-X100, 5mM DTT, 500uM Coenzyme A trilithium salt, 450uM ATP, 1mM D-luciferin sodium salt monohydrate). Luciferase activity was then measured using a ViewLux CCD imager (PerkinElmer), with an average exposure time of 2-30 seconds (2X binning, medium/high gain).
`COc1ccc2nc(NC(=O)c3cccc(S(=O)(=O)N4CCOCC4)c3)sc2c1`: the Potency result is “inactive”.

Regarding `COc1ccc2nc(NC(=O)c3nc(S(=O)(=O)Cc4ccc(C)cc4)ncc3Cl)sc2c1`, the Potency entry was “inactive”.

With `COc1ccccc1C(=O)Nc1ccc(C(=O)Nc2ccccc2C(=O)O)cc1`, the Potency result is “inactive”.

Consider `O=C(O)c1ccc(NC(=O)c2cccc(C(=O)Nc3ccc(C(=O)O)cc3)c2)cc1`, for which the Potency entry was “inactive”.

`O=C(Nc1ccccc1C(=O)O)c1cccc(NC(=O)c2ccco2)c1`: the Potency result is “inactive”.

Regarding `CC(=O)Oc1ccc(C(=O)Nc2ccccc2C(=O)Nc2ccc(C(=O)O)cc2)cc1`, the Potency result was “inactive”.

Consider `COc1ccc2nc(NC(=O)c3cccs3)sc2c1`, for which the Potency result was “inactive”.

Turning to `COc1cc(C(=O)Nc2cc(C)c(O)c(-c3nc4ccccc4s3)c2)cc(OC)c1OC`, the Potency result was “inactive”.

As to `CN(C)c1cccc(C(=O)Nc2ccc(-c3nc4ccccc4s3)cc2)c1`, the Potency entry was “inactive”.

Turning to `c1ccc2sc(-c3ccc4c(c3)OCO4)nc2c1`, the Potency is 4.91 µM (active).

As to `O=C(Nc1ccccc1C(=O)O)c1cccc(NC(=O)c2ccc(Br)o2)c1`, the Potency entry is “inactive”.

For the compound `COc1ccc(CC(=O)Nc2cccc(C(=O)Nc3ccccc3C(=O)O)c2)cc1OC`, the Potency entry is “inactive”.

`CCc1noc(C)c1C(=O)Nc1nc2ccc(OC)cc2s1`: the Potency entry is “inactive”.

Regarding `O=C(Cc1ccccc1)Nc1ccccc1C(=O)Nc1ccc(C(=O)O)cc1`, the Potency result was “inactive”.

For the compound `Cc1ccc(NS(=O)(=O)c2ccc(Cl)c(C(=O)Nc3cccc(C(=O)O)c3)c2)cc1`, the Potency result is “inactive”.

On to `Cc1ccc(S(=O)(=O)N2CCOCC2)cc1C(=O)Nc1ccccc1C(=O)O`, for which the Potency entry was “inactive”.

With `CC(C)c1ccc(-c2nc3ccccc3s2)cc1`, the Potency was 0.098 µM (active).

Turning to `O=C(Nc1ccccc1C(=O)O)c1cc(S(=O)(=O)Nc2ccccc2)ccc1Cl`, the Potency result is “inactive”.

Consider `COc1ccc(C(=O)Nc2ccccc2C(=O)Nc2ccccc2C(=O)O)cc1`, for which the Potency result was “inactive”.

As to `O=C(O)c1cccc(NC(=O)c2cccc(S(=O)(=O)Nc3cccc(F)c3)c2)c1`, the Potency entry is “inactive”.

In the case of `CCOc1ccc2nc(NC(=O)c3ccoc3C)sc2c1`, the Potency is 4.91 µM (active).

Turning to `Cc1ccc2nc(-c3ccc(NC(=O)CN4CCN(C(=O)c5ccco5)CC4)cc3)sc2c1`, the Potency is 2.46 µM (active).

As for `O=C(O)c1cccc(NC(=O)c2cccc(S(=O)(=O)N3CCCCC3)c2)c1`, the Potency entry is “inactive”.

With `COc1ccc2nc(NC(=O)c3ccc([N+](=O)[O-])o3)sc2c1`, the Potency was 9.8 µM (active).

With `O=C(COC(=O)c1ccccc1[N+](=O)[O-])c1ccc2c(c1)OCO2`, the Potency was 0.0619 µM (active).

As to `Cc1cccc(C(=O)Nc2ccccc2C(=O)Nc2ccc(C(=O)O)cc2)c1`, the Potency entry is “inactive”.

As to `Oc1ccc(-c2nc3ccccc3s2)c(O)c1`, the Potency result is “inactive”.

With `COc1ccc2nc(NC(=O)Cc3cccs3)sc2c1`, the Potency result is “inactive”.

As for `Nc1ccc2nc(-c3ccccc3)sc2c1`, the Potency was 2.19 µM (active).

`COc1ccc(C(=O)Nc2nc3ccc(OC)cc3s2)cc1`: the Potency result was “inactive”.

Turning to `Cc1ccc2sc(-c3ccc(NC(=O)c4cc(-n5cnnc5)ccc4Cl)cc3)nc2c1`, the Potency result is “inactive”.

Take `Cc1ccc(C(=O)Nc2ccc(C(=O)O)cc2)cc1S(=O)(=O)NCc1ccccc1`: the Potency entry was “inactive”.

As for `CCOc1ccc(C(=O)Nc2ccccc2C(=O)O)cc1`, the Potency was 6.94 µM (active).

Consider `Nc1ccc(-c2nc3ccc(N)cc3s2)cc1`, for which the Potency was 4.91 µM (active).

`COc1ccc2nc(NC(=O)c3ccc(NS(=O)(=O)c4cccs4)cc3)sc2c1`: the Potency result was “inactive”.

Consider `COc1ccc(Br)cc1C(=O)Nc1ccc(C(=O)O)cc1`, for which the Potency entry was “inactive”.

With `CC(=O)Oc1ccc(C(=O)Nc2ccccc2C(=O)Nc2cccc(C(=O)O)c2)cc1`, the Potency result is “inactive”.

With `O=C(Nc1ccccc1C(=O)O)c1cccc(C(=O)Nc2ccccc2C(=O)O)c1`, the Potency entry is “inactive”.

Turning to `Nc1ccccc1C(=O)Nc1cccc(C(=O)O)c1`, the Potency entry is “inactive”.

On to `COc1ccc2nc(NC(=O)c3cnccn3)sc2c1`, for which the Potency is 4.38 µM (active).
